# The source made the active and inactive calls. Rule for the calls: active = hit-call score of the fitted dose curve at least 0.9, where 1 is the maximum; inactive = score below 0.9.
# Experiments:
# [1] = read-out: Transforming growth factor beta 1 (TGFb1), TGFB1 (gene 7040); assay: BSK_KF3CT_TGFb1: BioMAP Diversity Plus: KF3CT Assay for Transforming growth factor beta 1 (TGFb1) Biomarker Activity (AID 2283072); conditions: primary human keratinocytes with fibroblasts; actives raise or lower the signal
# In short: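 TGF-b1 ELISA on a 24 h dosed co-culture of human keratinocytes and foreskin fibroblasts; cytotoxicity tracked in parallel cultures by SRB staining.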
# [2] = read-out: C-C motif chemokine 2 (Homo sapiens) (UniProt P13500); assay: BSK_KF3CT_MCP1: BioMAP Diversity Plus: KF3CT Assay for Monocyte Chemoattractant Protein 1 (MCP1/CCL2) Biomarker Activity (AID 2283073); conditions: primary human keratinocytes with fibroblasts; actives raise or lower the signal
# In short: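 Human keratinocyte–foreskin fibroblast co-culture; MCP-1 measured by ELISA 24 h after dosing. Bidirectional fit vs DMSO; cytotoxicity tracked by SRB total protein in parallel cultures.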
# [3] = read-out: Matrix Metallopeptidase 9 (MMP9), MMP9 (gene 4318); assay: BSK_KF3CT_MMP9: BioMAP Diversity Plus: KF3CT Assay for Matrix Metallopeptidase 9 (MMP9) Biomarker Activity (AID 2283074); conditions: primary human keratinocytes with fibroblasts; actives raise or lower the signal
# In short: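 ELISA read-out of MMP-9 at 24 h post-dosing in a co-culture of human skin keratinocytes and foreskin fibroblasts. Gain or loss of signal was fitted in both directions against DMSO.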
# [4] = read-out: urokinase plasminogen activator (uPA), PLAU (gene 5328); assay: BSK_KF3CT_uPA: BioMAP Diversity Plus: KF3CT Assay for urokinase plasminogen activator (uPA) Biomarker Activity (AID 2283075); conditions: primary human keratinocytes with fibroblasts; actives raise or lower the signal
# In short: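 Skin co-culture (keratinocytes + foreskin fibroblasts), human primary; 24 h post-dose; uPA by ELISA; gain/loss fit vs DMSO baseline.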
# [5] = read-out: CD40, CD40 (gene 958); assay: BSK_LPS_CD40: BioMAP Diversity Plus: LPS Assay for CD40 Biomarker Activity (AID 2283076); conditions: primary human HUVEC with PBMC; actives raise or lower the signal
# In short: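 HUVEC plus PBMC co-culture stimulated with LPS; CD40 quantified by ELISA 24 h after compound dosing. Fitting was bidirectional relative to DMSO. SRB staining of parallel cultures flagged overt cytotoxicity.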
# [6] = read-out: E-selectin (Homo sapiens) (UniProt P16581); assay: BSK_LPS_Eselectin: BioMAP Diversity Plus: LPS Assay for Eselectin Biomarker Activity (AID 2283077); conditions: primary human HUVEC with PBMC; actives raise or lower the signal
# In short: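 Human umbilical vein endothelial cells co-cultured with PBMC under LPS stimulation; cell-surface E-selectin measured by ELISA 24 h after dosing. Change in either direction versus DMSO, with SRB total-protein staining in parallel cultures for cytotoxicity.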
# [7] = read-out: Interleukin-8 (IL8), CXCL8 (gene 3576); assay: BSK_LPS_IL8: BioMAP Diversity Plus: LPS Assay for Interleukin-8 (IL8) Biomarker Activity (AID 2283078); conditions: primary human HUVEC with PBMC; actives raise or lower the signal
# In short: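 Human umbilical vein endothelial cells co-cultured with PBMC, LPS-stimulated, exposed to compound for 24 h. IL-8 quantified by ELISA; fitted in both directions against DMSO, with SRB total-protein staining of parallel cultures for cytotoxicity.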
# [8] = BSK_LPS_SRB: Viability Assessment in the BioMAP Diversity Plus: LPS Assay (AID 2283079); conditions: primary human HUVEC with PBMC;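 note: total protein by sulforhodamine B absorbance as a cytotoxicity measure; measured one day after compound addition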
# In short: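 Co-culture of human umbilical vein endothelial cells and PBMC, read 24 h after dosing. Total protein by 0.1% SRB staining after 10% TCA fixation, absorbance at 560 nm; bidirectional fit against DMSO.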
# [9] = read-out: Interleukin-1 alpha (IL1a), IL1A (gene 3552); assay: BSK_LPS_IL1a: BioMAP Diversity Plus: LPS Assay for Interleukin-1 alpha (IL1a) Biomarker Activity (AID 2283080); conditions: primary human HUVEC with PBMC; actives raise or lower the signal
# In short: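 Human umbilical vein endothelial cells co-cultured with PBMC and stimulated with LPS; IL-1a measured by ELISA 24 h after dosing. Bidirectional fitting against DMSO; cytotoxicity checked by SRB staining in parallel cultures.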
# [10] = read-out: Monocyte Chemoattractant Protein-1 (MCP1), CCL2 (gene 6347); assay: BSK_LPS_MCP1: BioMAP Diversity Plus: LPS Assay for Monocyte Chemoattractant Protein-1 (MCP1) Biomarker Activity (AID 2283081); conditions: primary human HUVEC with PBMC; actives raise or lower the signal
# In short: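 Human umbilical vein endothelial cells co-cultured with PBMC, LPS-stimulated; secreted MCP-1 measured by ELISA 24 h after compound addition. Bidirectional curve fitting against DMSO baseline; SRB total-protein staining in parallel cultures for cytotoxicity.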
# [11] = BSK_LPS_PGE2: BioMAP Diversity Plus: LPS Assay for Prostaglandin E2 (PGE2) Biomarker Activity (AID 2283082); conditions: primary human HUVEC with PBMC; actives raise or lower the signal
# In short: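 Primary human endothelial cells and blood mononuclear cells, co-cultured with LPS, receive test chemical; PGE2 ELISA follows at 24 h, with SRB-stained parallel cultures flagging cytotoxicity.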
# [12] = read-out: Macrophage colony-stimulating factor (MCSF), CSF1 (gene 1435); assay: BSK_LPS_MCSF: BioMAP Diversity Plus: LPS Assay for Macrophage colony-stimulating factor (MCSF) Biomarker Activity (AID 2283083); conditions: primary human HUVEC with PBMC; actives raise or lower the signal
# In short: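 HUVEC–PBMC co-culture, M-CSF measured by ELISA 24 h after chemical dosing. Fitted in both directions relative to DMSO as negative control; overt cytotoxicity assessed by SRB total-protein staining in parallel cultures.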
# [13] = read-out: Tissue Factor, F3 (gene 2152); assay: BSK_LPS_TissueFactor: BioMAP Diversity Plus: LPS Assay for Tissue Factor Biomarker Activity (AID 2283084); conditions: primary human HUVEC with PBMC; actives raise or lower the signal
# In short: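 Human umbilical vein endothelial cells co-cultured with PBMC were dosed with compound. Cell-surface CD142 was measured by ELISA 24 h later. Activity was fitted bidirectionally against DMSO, with SRB total-protein staining in parallel cultures for cytotoxicity.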
# [14] = read-out: Vascular cell adhesion molecule 1 (VCAM1), VCAM1 (gene 7412); assay: BSK_LPS_VCAM1: BioMAP Diversity Plus: LPS Assay for Vascular cell adhesion molecule 1 (VCAM1) Biomarker Activity (AID 2283086); conditions: primary human HUVEC with PBMC; actives raise or lower the signal
# In short: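 Measured by ELISA: VCAM-1 in LPS-activated HUVEC/PBMC co-cultures 24 h after treatment. Values reflect bidirectional fitting with DMSO as baseline.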
# [15] = read-out: CD38, CD38 (gene 952); assay: BSK_SAg_CD38: BioMAP Diversity Plus: SAg Assay for CD38 Biomarker Activity (AID 2283087); conditions: primary human HUVEC with PBMC; actives raise or lower the signal
# In short: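 Measures CD38 on a human endothelial/PBMC co-culture driven by SEB and TSST-1, 24 h after compound exposure, using ELISA with fluorescence detection; DMSO defines baseline for bidirectional curve fitting.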
# [16] = read-out: CD40, CD40 (gene 958); assay: BSK_SAg_CD40: BioMAP Diversity Plus: SAg Assay for CD40 Biomarker Activity (AID 2283088); conditions: primary human HUVEC with PBMC; actives raise or lower the signal
# In short: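 HUVEC plus PBMC co-culture, superantigen-activated, with CD40 read by ELISA 24 h after dosing. Curves fitted in both directions against DMSO. Overt cytotoxicity checked by parallel SRB total-protein staining.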
# [17] = read-out: CD69, CD69 (gene 969); assay: BSK_SAg_CD69: BioMAP Diversity Plus: SAg Assay for CD69 Biomarker Activity (AID 2283089); conditions: primary human HUVEC with PBMC; actives raise or lower the signal
# In short: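 Values derive from bidirectional fitting relative to DMSO vehicle. Cells: umbilical vein endothelium plus peripheral blood mononuclear cells, treated 24 h before fluorescent ELISA for CD69.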
# [18] = read-out: Monocyte Chemoattractant Protein-1 (MCP1), CCL2 (gene 6347); assay: BSK_SAg_MCP1: BioMAP Diversity Plus: SAg Assay for Monocyte Chemoattractant Protein-1 (MCP1) Biomarker Activity (AID 2283090); conditions: primary human HUVEC with PBMC; actives raise or lower the signal
# In short: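 Values derive from bidirectional fitting of ELISA-measured MCP1 against DMSO controls. Readings were taken 24 h after dosing human vascular endothelial cells co-cultured with peripheral blood mononuclear cells under superantigen stimulation.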
# [19] = read-out: E-selectin (Homo sapiens) (UniProt P16581); assay: BSK_SAg_Eselectin: BioMAP Diversity Plus: SAg Assay for Eselectin Biomarker Activity (AID 2283091); conditions: primary human HUVEC with PBMC; actives raise or lower the signal
# In short: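 Human umbilical vein endothelial cells co-cultured with peripheral blood mononuclear cells, SAg system. E-selectin is measured by ELISA 24 h after dosing and fitted bidirectionally against DMSO. Cytotoxicity is checked by SRB staining of parallel cultures.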
# [20] = read-out: Tumor necrosis factor (Homo sapiens) (UniProt P01375); assay: BSK_LPS_TNFa: BioMAP Diversity Plus: LPS Assay for Tumour Necrosis Factor alpha (TNFa) Biomarker Activity (AID 2283085); conditions: primary human HUVEC with PBMC; actives raise or lower the signal
# In short: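 ELISA-based TNFa endpoint in a human endothelial–PBMC co-culture sampled 24 h post-exposure. Curves were fitted in both directions using DMSO as baseline of activity.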
# Sequence of E-selectin (Homo sapiens) (P16581 whole entry, looked up): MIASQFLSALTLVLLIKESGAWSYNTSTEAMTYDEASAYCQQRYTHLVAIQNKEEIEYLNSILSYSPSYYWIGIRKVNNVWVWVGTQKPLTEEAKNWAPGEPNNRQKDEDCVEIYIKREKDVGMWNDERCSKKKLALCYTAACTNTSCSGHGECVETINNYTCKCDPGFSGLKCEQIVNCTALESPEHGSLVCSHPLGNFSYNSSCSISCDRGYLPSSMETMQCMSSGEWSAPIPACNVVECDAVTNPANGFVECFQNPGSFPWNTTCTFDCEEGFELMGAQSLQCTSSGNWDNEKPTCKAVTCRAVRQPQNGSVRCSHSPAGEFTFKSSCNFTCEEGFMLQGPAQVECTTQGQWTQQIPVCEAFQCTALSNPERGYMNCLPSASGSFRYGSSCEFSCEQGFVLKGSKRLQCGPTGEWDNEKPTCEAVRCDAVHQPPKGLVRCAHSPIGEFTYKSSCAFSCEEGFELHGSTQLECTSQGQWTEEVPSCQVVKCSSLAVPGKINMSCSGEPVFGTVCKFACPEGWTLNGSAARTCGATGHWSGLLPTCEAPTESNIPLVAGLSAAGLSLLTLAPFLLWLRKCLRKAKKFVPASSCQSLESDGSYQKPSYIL
# Sequence of Tumor necrosis factor (Homo sapiens) (P01375 whole entry, looked up): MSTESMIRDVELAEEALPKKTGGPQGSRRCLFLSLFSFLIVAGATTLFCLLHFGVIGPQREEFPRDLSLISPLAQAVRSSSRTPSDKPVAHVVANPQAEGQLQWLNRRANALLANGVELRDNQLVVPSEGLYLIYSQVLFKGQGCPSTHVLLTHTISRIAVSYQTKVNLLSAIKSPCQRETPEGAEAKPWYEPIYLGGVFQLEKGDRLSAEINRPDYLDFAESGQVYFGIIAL
smiles,measurement,setting,value
c1ccc2sc(SNC3CCCCC3)nc2c1,outcome,[1],inactive
same,outcome,[2],inactive
same,outcome,[3],inactive
same,outcome,[4],inactive
same,outcome,[5],inactive
same,outcome,[6],inactive
same,outcome,[7],inactive
same,outcome,[8],inactive
same,AC50,[9],30.2 µM (active)
same,outcome,[10],inactive
same,outcome,[11],inactive
same,outcome,[12],inactive
same,AC50,[13],676 nM (active)
same,outcome,[14],inactive
same,outcome,[15],inactive
same,outcome,[16],inactive
same,outcome,[17],inactive
same,outcome,[18],inactive
same,outcome,[19],inactive
O=[N+]([O-])c1ccc(Nc2ccccc2)cc1,outcome,[1],inactive
same,outcome,[2],inactive
same,outcome,[3],inactive
same,outcome,[4],inactive
same,outcome,[5],inactive
same,outcome,[6],inactive
same,outcome,[7],inactive
same,outcome,[8],inactive
same,outcome,[9],inactive
same,outcome,[10],inactive
same,outcome,[11],inactive
same,outcome,[12],inactive
same,outcome,[13],inactive
same,outcome,[14],inactive
same,outcome,[15],inactive
same,outcome,[16],inactive
same,outcome,[17],inactive
same,outcome,[18],inactive
same,outcome,[19],inactive
CC(C)=CC1C(C(=O)OCc2cccc(Oc3ccccc3)c2)C1(C)C (stereo not drawn),outcome,[1],inactive
same,outcome,[2],inactive
same,outcome,[3],inactive
same,outcome,[4],inactive
same,outcome,[5],inactive
same,outcome,[6],inactive
same,outcome,[7],inactive
same,outcome,[8],inactive
same,outcome,[9],inactive
same,outcome,[10],inactive
same,outcome,[11],inactive
same,outcome,[12],inactive
same,outcome,[13],inactive
same,outcome,[20],inactive
same,outcome,[14],inactive
same,outcome,[15],inactive
same,outcome,[16],inactive
same,outcome,[17],inactive
same,outcome,[18],inactive
same,AC50,[19],6.45 µM (active)
